Assay outcomes: PubChem BioAssay, National Center for Advancing Translational Sciences (NCATS)
In the library only some 2.5% were active in any assay of this set; here they are far more common.
Akt phos inh: inhibitors of Akt phosphorylation; Neuro2A IGF-stimulated pAkt S473 HTRF, 20 min; stronger effect = lower value; activity change, % for hits at 50 µM; hit rate 0.32% among 360,000; in the data active = activity change below about -80%; inconclusive = mostly about -51% to -80%
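Neuro2A cells (4,500/well, DMEM with 0.5% FBS) were treated with compound at a single 50 µM final concentration, stimulated with 6 nM IGF for 20 min at 37 °C, and lysed. Phospho-Akt Ser473 was read by HTRF as 665/615 ratio ×10^4.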
Mito fusion yeast: blocks mitochondrial division or promotes mitochondrial fusion; S. cerevisiae fusion-defective mutant growth rescue, CellTiterGlo 48 h; Potency, µM (top dose mostly 46.1 µM), actives largely listed as activators; hit rate 0.23% among 320,000; AID 485298; note: nearly all actives have a fitted effect of over 45% in size
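S. cerevisiae fusion-defective temperature-sensitive mutants (e.g. fzo1-1, mgm1-5) grown 48 h at 37C in YPEG (ethanol/glycerol non-fermentable) medium with 23 nl compound per well; growth rescue read as CellTiterGlo luminescence.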
aSyn yeast inh: alpha-synuclein toxicity inhibition in yeast | Potency, µM (titrated, usually from 46.1 µM), hits mostly activators | hit rate 0.14% among 370,000 | Yeast expressing alpha-synuclein, growth rescue, BacTiter-Glo, 24 h | AID 652106; note: nearly all actives have a fitted effect of over 65% in size
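Galactose-induced alpha-syn yeast (OD600=0.02, raffinose-pregrown) + pinned cpd, 24 hr, 30 deg C; growth by BacTiter-Glo luminescence. Growth restoration scores as activation.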
TDP43 rescue: inhibitors of TDP-43 toxicity in yeast; TDP-43 expressing yeast growth rescue, BacTiter-Glo, 24 h; Potency, µM (titrated, usually from 46.1 µM), hits mostly activators; hit rate 1.8% among 410,000; AID 652104; note: nearly all actives have a fitted effect of over 50% in size
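In this qHTS, compounds that restore growth of yeast expressing TDP-43 appear as activators. Cells (OD600=0.02, galactose medium, raffinose-pregrown) are incubated with compound 24 hr at 30 deg C and growth is quantified by BacTiter-Glo.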
Apoferritin bind: candidate novel general anesthetic via apoferritin binding | P02791 | apoferritin/1-aminoanthracene competitive binding, fluorescence | Potency, µM (series often up to 77.5 µM), usual class: inhibitors | hit rate 0.074% among 350,000; note: nearly all actives have a fitted effect of over 20% in size
Target sequence (P02791 2-175 limits assumed): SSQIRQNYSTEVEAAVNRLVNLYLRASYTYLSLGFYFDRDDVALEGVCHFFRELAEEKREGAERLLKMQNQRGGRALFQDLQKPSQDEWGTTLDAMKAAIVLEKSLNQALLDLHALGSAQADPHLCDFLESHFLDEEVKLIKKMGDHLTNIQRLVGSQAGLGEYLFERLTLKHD
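Steps: apoferritin (10 uM) was premixed with half-saturated 1-AMA in PBS, compounds were pin-transferred, plates stood 10 min at room temperature, fluorescence was read at 380/535 nm, and curves were fitted with a Hill equation.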
CCT chaperon mod: changes cytosolic chaperonin activity. activity change, % (test concentration not listed), hits read low. hit rate 0.3% among 360,000. purified chaperonin ATPase assay, HTRF ADP detection, 30 min. AID 651819; in the data active = activity change below about -30%
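Nucleotide hydrolysis assay: TRiC at 20–40 nM final (set by batch activity) with 10 uM ATP, 30 min at 37 °C, in presence of 76 uM compound. Detection by competitive ADP HTRF, 30 min ambient.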
A number is an active result; [ ] = another dose, or the depositor's remark. Unless noted, calls come from the whole dose curve; as a rule, active = well fitted curve in the direction sought with a large enough effect; inconclusive = small, poorly fitted or top-dose-only effect, or another doubt; inactive = no such curve, though single readings can be large; an effect the other way counts as inactive or inconclusive.

For Cn1nc(-c2ccncc2)nc2c(=O)n(C)c(=O)nc1-2 the results were aSyn yeast inh inactive.
CCN(C(=O)/C=C/c1ccc(OC)cc1)C1CCCCC1 was read as Akt phos inh inactive, Mito fusion yeast inactive, aSyn yeast inh inactive, TDP43 rescue 18µM, Apoferritin bind inconclusive and CCT chaperon mod inactive.
Cc1ccc(C)c(NC(=O)CSc2cn(CC(=O)N3CCCC3)c3ccccc23)c1 was read as TDP43 rescue inactive and Apoferritin bind inactive.
For COc1ccc(OC)c(C(=O)COC(=O)c2cc(C)oc2C)c1 the results were Akt phos inh inactive, Mito fusion yeast inactive, aSyn yeast inh inactive, TDP43 rescue inactive, Apoferritin bind inactive and CCT chaperon mod inactive.
Cc1cc2ncn(/N=C/c3ccc([N+](=O)[O-])o3)c2cc1C was read as Akt phos inh inactive, Mito fusion yeast inactive, aSyn yeast inh inconclusive, TDP43 rescue 8.91µM, Apoferritin bind inactive and CCT chaperon mod inactive.
Screening Cc1ccc(NC(=O)COc2cccc3c2OC(C)(C)C3)c(O)c1 returned Akt phos inh inactive, Mito fusion yeast inactive, aSyn yeast inh inactive, TDP43 rescue 11µM and CCT chaperon mod inactive.
`Cc1cc(=O)n(Cc2cccc(Cl)c2)c2c1c(C)nn2C` gave TDP43 rescue inactive and Apoferritin bind inactive.
`O=C(OC(C(=O)N1CCOCC1)c1ccccc1)c1c2c(nc3ccccc13)CCCC2` (centres undefined) gave aSyn yeast inh inactive.
For CN(C)Cc1c(C(C)(C)O)[nH]c2ccc(C(F)(F)F)cc12 the results were Akt phos inh inactive, aSyn yeast inh inactive, TDP43 rescue inactive and CCT chaperon mod inactive.
Screening Cc1ccc(C)c2sc(N3CCN(C(=O)c4ccco4)CC3)nc12 returned TDP43 rescue 11µM and Apoferritin bind inactive.
For Cc1ccc(C(=O)Nc2cccnc2Oc2ccc(Cl)cc2)cc1 the results were Akt phos inh inactive, Mito fusion yeast inactive, aSyn yeast inh inactive, TDP43 rescue inactive, Apoferritin bind inactive and CCT chaperon mod inactive.
`Cc1nn2c(-c3ccccc3)nnc2c2ccccc12` gave Akt phos inh inactive, Mito fusion yeast inactive, aSyn yeast inh inconclusive, TDP43 rescue 18µM, Apoferritin bind inactive and CCT chaperon mod inactive.
`Cc1ccc(C)n1C1CCS(=O)(=O)C1` (centres undefined) gave Akt phos inh inactive, Mito fusion yeast inactive, aSyn yeast inh inactive, TDP43 rescue inactive, Apoferritin bind inactive and CCT chaperon mod inactive.
For CN(C(=O)c1ccc(Oc2ccc([N+](=O)[O-])cc2)cc1)C1CCCCC1 the results were Akt phos inh inactive, Mito fusion yeast inactive, aSyn yeast inh inactive, TDP43 rescue 20µM, Apoferritin bind inconclusive and CCT chaperon mod inactive.
`Cc1ccc(-c2ccc(=O)[nH]n2)cc1` gave Akt phos inh inactive, Mito fusion yeast inactive, aSyn yeast inh inactive, TDP43 rescue inconclusive, Apoferritin bind inactive and CCT chaperon mod inactive.
For Cc1cccc(-c2nnnn2-c2cccc(C)c2)c1 the results were Akt phos inh inactive, Mito fusion yeast inactive, aSyn yeast inh inactive, TDP43 rescue inconclusive, Apoferritin bind inactive and CCT chaperon mod inactive.
CC(=O)OCOC(c1ccc2ccccc2c1)P(=O)(OCOC(C)=O)OCOC(C)=O (centres undefined) was read as Apoferritin bind inactive.
CC1(C)N([O-])C(c2ccccc2)=C[N+](=O)C1(C)C was read as Akt phos inh inactive, Mito fusion yeast inactive, aSyn yeast inh inactive, TDP43 rescue inactive, Apoferritin bind inactive and CCT chaperon mod inactive.
Screening CCCC(=O)N1CCC1(C)C(=O)NS(=O)(=O)c1ccc(OC)cc1 (centres undefined) returned Akt phos inh inactive, aSyn yeast inh inactive, TDP43 rescue inactive and CCT chaperon mod inactive.
`O=c1[nH]c2c(-c3nc(-c4ccc(Cl)cc4)cs3)c(O)cn2c2ccccc12` gave aSyn yeast inh inactive.
Cc1ccc(C(=O)NC(=S)NNC(=O)COc2ccc([N+](=O)[O-])cc2)cc1 was read as Akt phos inh inactive, Mito fusion yeast inactive, aSyn yeast inh inactive, TDP43 rescue 20µM, Apoferritin bind inactive and CCT chaperon mod inactive.
`CCCS(=O)(=O)NCCc1cc2c(C)ccc(C)c2[nH]c1=O` gave Akt phos inh inactive, Mito fusion yeast inactive, aSyn yeast inh inactive, TDP43 rescue 4.5µM, Apoferritin bind inactive and CCT chaperon mod inactive.
For CCCCCCCCc1nc(=S)[nH][nH]1 the results were Akt phos inh inactive, Mito fusion yeast inactive, aSyn yeast inh inactive, TDP43 rescue 12.6µM, Apoferritin bind inconclusive and CCT chaperon mod inactive.
CC(=O)N1CC(c2ccccc2)C(c2ccc(Cl)cc2)=N1 (centres undefined) was read as Akt phos inh inactive, Mito fusion yeast inactive, aSyn yeast inh inactive, TDP43 rescue 11µM, Apoferritin bind inactive and CCT chaperon mod inactive.
For CC(=O)OCC1OC(C#Cc2ccc(C)cc2C)C=CC1OC(C)=O (centres undefined) the results were Apoferritin bind inactive[15.3 µM].
`S=c1[nH]nc(-c2cc3c(s2)-c2ccccc2CC3)o1` gave Akt phos inh inactive, Mito fusion yeast inactive, aSyn yeast inh inactive, TDP43 rescue 14µM, Apoferritin bind inactive and CCT chaperon mod inactive.
`CCCCCCCC(=O)NNC(=O)c1ccc([N+](=O)[O-])cc1` gave Akt phos inh inactive, Mito fusion yeast inactive, aSyn yeast inh inactive, TDP43 rescue inactive, Apoferritin bind inconclusive and CCT chaperon mod inactive.
For CC(=O)NC(c1ccccc1)c1nc(-c2cccs2)cs1 (centres undefined) the results were Akt phos inh inactive, aSyn yeast inh inactive, TDP43 rescue 16µM and CCT chaperon mod inactive.
`CSc1ccc(C(=S)N2CCCCCC2)cc1` gave Akt phos inh inactive, Mito fusion yeast inactive, aSyn yeast inh inactive, TDP43 rescue 11.2µM, Apoferritin bind inconclusive and CCT chaperon mod inactive.
O=C(c1ccco1)N1N=C(c2ccccc2O)CC1c1cccs1 (centres undefined) was read as Akt phos inh inactive, aSyn yeast inh inactive, TDP43 rescue 35.5µM and CCT chaperon mod inactive.
Screening CC(CCc1ccccc1)NC(=O)/C=C/c1ccc(F)cc1 (centres undefined) returned Mito fusion yeast 11.2µM and Apoferritin bind inactive.
`O=C(C[n+]1cccc(Br)c1)c1cccc([N+](=O)[O-])c1` gave aSyn yeast inh inactive.
`OCc1cc2c(cn1)[nH]c1ccccc12` gave Apoferritin bind inactive.
